# Test results reported in article PMC13494018.
# Unmarked numbers belong to inactive results. How the calls were made is not given here.
# Chain of VTCN1, Q7Z7D3 (Q7Z7D3 whole entry): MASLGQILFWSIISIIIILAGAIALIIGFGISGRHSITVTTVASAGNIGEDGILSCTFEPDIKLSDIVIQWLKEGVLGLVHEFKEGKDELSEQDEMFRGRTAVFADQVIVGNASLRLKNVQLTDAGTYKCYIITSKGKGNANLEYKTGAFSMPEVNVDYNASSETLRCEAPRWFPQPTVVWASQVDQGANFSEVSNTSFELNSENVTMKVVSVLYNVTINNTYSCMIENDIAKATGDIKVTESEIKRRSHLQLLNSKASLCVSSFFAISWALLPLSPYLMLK
# Chain of CD276, Q5ZPR3 (Q5ZPR3 whole entry): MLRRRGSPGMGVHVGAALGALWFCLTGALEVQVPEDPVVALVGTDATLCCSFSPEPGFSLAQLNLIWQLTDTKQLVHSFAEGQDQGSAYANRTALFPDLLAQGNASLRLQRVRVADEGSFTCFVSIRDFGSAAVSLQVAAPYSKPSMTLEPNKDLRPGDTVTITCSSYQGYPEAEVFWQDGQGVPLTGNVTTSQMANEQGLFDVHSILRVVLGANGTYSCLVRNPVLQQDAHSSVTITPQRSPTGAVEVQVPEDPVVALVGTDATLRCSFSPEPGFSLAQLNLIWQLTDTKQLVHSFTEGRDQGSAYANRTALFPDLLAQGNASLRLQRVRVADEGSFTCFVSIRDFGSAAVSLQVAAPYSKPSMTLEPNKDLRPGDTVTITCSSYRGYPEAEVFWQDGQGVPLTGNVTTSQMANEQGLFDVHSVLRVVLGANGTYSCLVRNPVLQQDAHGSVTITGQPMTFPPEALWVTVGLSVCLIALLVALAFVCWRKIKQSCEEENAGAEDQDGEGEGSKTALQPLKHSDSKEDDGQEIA
Binder,"binding in a display sort (VTCN1, Q7Z7D3)","binding in a display sort (CD276, Q5ZPR3)"
design_376_bf9d4634-8475-4fdb-a175-1db49a23bdcd_502_dldesign_0_cycle1_af2pred (protein) GKKEKALKELEKLKKEAEELEEEGKKAGPKAYQEAGSMLIKIESALSAAKKGDEEEAEKAAKKAKEAYEKGKEKVTKLIKEEKAKKE,not found,
design_376_bf9d4634-8475-4fdb-a175-1db49a23bdcd_302_dldesign_0_cycle1_af2pred (protein) GEAEKEKLKKEIYKLYREERKKVAEAIKKGKEEGKEALEKAEKALEEKAKEAAKYPEAAQLALQYKEALKEYYEMASK,not found,
design_623_6e2e8b1f-5d9a-4413-9869-27a184816b12_1750_dldesign_0_cycle1_af2pred (protein) DLLEQARIAANSTVALKKTTKEILAKSTPESAEKVAEVAVELAKQAKELGKKAGTKEAKELAKKAEKAAKEAVEAVKKAKA,,not found
design_376_bf9d4634-8475-4fdb-a175-1db49a23bdcd_604_dldesign_0_cycle1_af2pred (protein) SVAAITAHAEALARKAVADPANAAAYLSEARDYVLTNGDAEALRAAADVLRALGAKAPGGAAFAAAARILERAAEDIEKA,not found,
design_623_6e2e8b1f-5d9a-4413-9869-27a184816b12_2207_dldesign_0_cycle1_af2pred (protein) NPKVEELREEVRRLIAELARAGVAGTPEIAATVGAAIEQALKLLGESRETGEESLKEAIKIVKEALKAAA,,not found
design_623_6e2e8b1f-5d9a-4413-9869-27a184816b12_2025_dldesign_0_cycle1_af2pred (protein) GEERLLAAINEGARAILEVTAPESDAQRNAVVHAFILGMVRGPEQGLADLAAAAAALSPEVAKAAVEEATKIIERYLA,,not found
design_376_bf9d4634-8475-4fdb-a175-1db49a23bdcd_661_dldesign_0_cycle1_af2pred (protein) SENIKKLSDARNEAIKYLREAVKLAGEEIKEEAAKAIELIGDLEKIPEALEEIEKAIKLAEKVENAEEVKKLLKKAKESAEEALKLS,not found,
design_376_bf9d4634-8475-4fdb-a175-1db49a23bdcd_232_dldesign_0_cycle1_af2pred (protein) EKEKLEKIVEEIKKYVEEAKELAKGDISSQSKAVSLLHKAFSLAGKAIGKEAKELEDKMLNAETMEEAVKIGEELYEKFSKIAKA,not found,
design_623_6e2e8b1f-5d9a-4413-9869-27a184816b12_1704_dldesign_0_cycle1_af2pred (protein) MEEALTEAFRAVAEMNRLAEEARKANPEAAEKAEEARREMSRLAIEAARSDAETAAELAKKIKEILEKTKKVVEELA,,not found
design_376_bf9d4634-8475-4fdb-a175-1db49a23bdcd_538_dldesign_0_cycle1_af2pred (protein) EAAELAALKAAGKAMAAVVKAADPALGAKVAATVEAGAKGTPAEFKKALQDAIGAVLLENPEAGRAAAKAAKDTYKAAKAA,not found,
design_623_6e2e8b1f-5d9a-4413-9869-27a184816b12_1798_dldesign_0_cycle1_af2pred (protein) AAAEEKTKAYEIALETAKLLTAAAALADELAATNPEAAALAAQARQLNVDLNKTAIAGELTLELAEEYLKKAKEIAARVKALAKAA,,not found
design_623_6e2e8b1f-5d9a-4413-9869-27a184816b12_1434_dldesign_0_cycle1_af2pred (protein) DAAAKELRERATALAGRTLLALARDPAEGERTLEEAVKELEALGKESGLEELAKEEAARLRAQYEAFRAVAEA,,not found
design_623_6e2e8b1f-5d9a-4413-9869-27a184816b12_1572_dldesign_0_cycle1_af2pred (protein) KAEEVVKIVREAAREAKKDPEKAKEYANRALGALLDLAKAGSQEAALVASQGAAKIAKKITSGASAEEIAKALEEAAKKVEEAAKKE,,not found
design_376_bf9d4634-8475-4fdb-a175-1db49a23bdcd_425_dldesign_0_cycle1_af2pred (protein) DEEDEKNLEKVKRIYERAKELAKEGLEAIKKGTSKTKALYGAAKLERAAEAAKAASGGKHKEEMKKIAEESKKLAKELEEASKTY,not found,
design_623_6e2e8b1f-5d9a-4413-9869-27a184816b12_2213_dldesign_0_cycle1_af2pred (protein) AVEELLAKAKEYAAKLKELADDLEAAKALATEKREDIGQVIMAAAIVAATESPEVAARAREVQRHAWSLQR,,not found
design_376_bf9d4634-8475-4fdb-a175-1db49a23bdcd_69_dldesign_0_cycle1_af2pred (protein) ANKEEVDAAADAISEAFRLAREYVLKEGLDPKEVANKLIQGLDDIEYGLALGEELEKDPASAEAGKALKKAAELLAKI,not found,
design_623_6e2e8b1f-5d9a-4413-9869-27a184816b12_1445_dldesign_0_cycle1_af2pred (protein) EEAVLERIRALGEEGAALFQAAIKAAVAGDVAAAEALLKAGREKFEEAIALGEATSPRARELAEEVRRRMEAGEKIAQLAIEGAKA,,not found
design_623_6e2e8b1f-5d9a-4413-9869-27a184816b12_1663_dldesign_0_cycle1_af2pred (protein) GLEEFEKIVREAAEKVIENAGDPEKQREIVLEAAKKAEEAGYSATVGAGAINARVRAEGTPEAAAIAAEVYQELRDKERA,,not found
design_623_6e2e8b1f-5d9a-4413-9869-27a184816b12_1758_dldesign_0_cycle1_af2pred (protein) AEKVKELAKKAEELAKKAEKAAKESLAKAEKYAAKADELAREVNREAQKVATSGEAGEALLKALEAQAKARKALAEAKAKAEA,,not found

Binder,"binding in a display sort (VTCN1, Q7Z7D3)","binding in a display sort (CD276, Q5ZPR3)"
design_623_6e2e8b1f-5d9a-4413-9869-27a184816b12_1352_dldesign_0_cycle1_af2pred (protein) AAEARKAEAVARAKAAAQNAKLVAEGAGEAFAAEAAEVAALAKQAATSTAEEAEKLAEQAAAKTVAMTRAAIALHAAA,,not found
design_376_bf9d4634-8475-4fdb-a175-1db49a23bdcd_370_dldesign_0_cycle1_af2pred (protein) SLGKKLSEALRKAVRAARKAVEYMKAGDEENAEKYYKEAKEYAKELPEDVRNFVLNTMEKKIEEAKKEYA,not found,
design_623_6e2e8b1f-5d9a-4413-9869-27a184816b12_1571_dldesign_0_cycle1_af2pred (protein) GEEAKKLAEEGDKLAEQGKAATPQEGLALLLEAAKKYSEAARLYREAGNEEEAAKAEAKLQEVNAQLNAAAKAAIAA,,not found
design_376_bf9d4634-8475-4fdb-a175-1db49a23bdcd_377_dldesign_0_cycle1_af2pred (protein) GEEVEKLYKELIKAGKEADKALELAVKIGKVDSETLQILGEASIYADNPELAKGLAERDPEKAKERIKETKKAVEEVKKLYKEYK,not found,
design_623_6e2e8b1f-5d9a-4413-9869-27a184816b12_1669_dldesign_0_cycle1_af2pred (protein) SSALQTVKGYLALGKVAATAIRSGKVELGKELAEAAIKGALEAGKEHPEVAEEAEKAAEEIRKITEEALEEVEEA,,not found
design_376_bf9d4634-8475-4fdb-a175-1db49a23bdcd_541_dldesign_0_cycle1_af2pred (protein) EEEAKKLVEKAKEKLKKAKETAKNGTAEEAAKTAKEVFKEAREYGKKLKKKGYDEEYVKKIAEYAHEAAEIYAEESNKV,not found,
design_623_6e2e8b1f-5d9a-4413-9869-27a184816b12_1541_dldesign_0_cycle1_af2pred (protein) DFFEKALKAAKAALKKAEEALEKGKEDLAAAKAAVHQAQAAYVLASGLAVAAEAAGADPKVAKEAKELAEKAKELMEQGKKLAAKLA,,not found
design_623_6e2e8b1f-5d9a-4413-9869-27a184816b12_1921_dldesign_0_cycle1_af2pred (protein) SSVAAFLAAAAQAVKAAAEQGNLAAAAAFLRAAALASDPEAGKKLEALAKAAEAATAEEGKAIAKEGAKLLKELAEEVEAK,,not found
design_623_6e2e8b1f-5d9a-4413-9869-27a184816b12_1410_dldesign_0_cycle1_af2pred (protein) SEELRERARELREEAERAEREAREAAERGDAERVREQLRRLSRLAAEAARLANQATAAGDEETAAEANEALARAVEAMERAQEWAE,,not found
design_623_6e2e8b1f-5d9a-4413-9869-27a184816b12_2057_dldesign_0_cycle1_af2pred (protein) MEVIEKLKEYGQQAIDILTGLAKAQPAVKDVAEPAAQEVREATKKAVERGEKEGEEAAKKEYEKVHALANAALARVSKLAAA,,not found
design_623_6e2e8b1f-5d9a-4413-9869-27a184816b12_2159_dldesign_0_cycle1_af2pred (protein) AAAAAAKVAEAAAKAMLRTAKAILKESKASGGAKAPDALAAAEVALALADDLERQGGDPKTAEKLKKEAKAVAAEAKKVAA,,not found
design_623_6e2e8b1f-5d9a-4413-9869-27a184816b12_2491_dldesign_0_cycle1_af2pred (protein) TAKALAAAVEKAKELAAIVAEVQGDGAFGAAMVNTLANYAAAAGVPQALVDRARAAAKEALASADGAKVALAELKALAAEFKAA,,not found
design_623_6e2e8b1f-5d9a-4413-9869-27a184816b12_1355_dldesign_0_cycle1_af2pred (protein) AVAQQALATAQRNLERAKEYAKAGDVKAATAFATTAITLAQAVAATDPALAPQAQAIIDQAQAVIEEAKA,,not found
design_376_bf9d4634-8475-4fdb-a175-1db49a23bdcd_110_dldesign_0_cycle1_af2pred (protein) VEELVEKVKKETAKKVWESTDLSAEEKEKVADELEALAKELAKISPEAAKAAKKAAAVVKRFAEDEKKAE,not found,
design_376_bf9d4634-8475-4fdb-a175-1db49a23bdcd_487_dldesign_0_cycle1_af2pred (protein) DIKEELKKLAEEVKKLAKEVAELSKKDKEEAKVKAEEAEKLAEKALELAVKAIKEDEEAREVAHEAITEAFYALSVADAAK,not found,
design_623_6e2e8b1f-5d9a-4413-9869-27a184816b12_1575_dldesign_0_cycle1_af2pred (protein) NAGQAVADALRAATEAERAAAAVDPALAAQARALLAKAMQAAVAGDDAEAIAYAAEVRALRDEVLARAAA,,not found
design_623_6e2e8b1f-5d9a-4413-9869-27a184816b12_1942_dldesign_0_cycle1_af2pred (protein) AAAAATVAANAALAMAKKALEIAERAKKAGEEAPELAQSALQALDVAEALIAYATAISAAADAATKAKLAEAKKVVKEAREIAEKVIK,,not found
design_376_bf9d4634-8475-4fdb-a175-1db49a23bdcd_131_dldesign_0_cycle1_af2pred (protein) DLEEELKKLIEKALKGNLEEALKALDEAVKLVEEKLSKTTADTAKEIAKAGKENAKKAETEEEARKNIAKALKTIKRIALLDAE,not found,
design_376_bf9d4634-8475-4fdb-a175-1db49a23bdcd_214_dldesign_0_cycle1_af2pred (protein) MELLKEAEKYAKEAKEYAEKALKEPEKAEEYVKKAAEYVAKLYELAAEAYRLDKELGKKAKKLAKEARKEVKEKYKEAKK,not found,
